The structures appear in SMILES notation. “And” between values parts separate entries of the source, which are not always exact repeats. Identical values can stand only once. Among all 300,000 compounds or so, about 37,000 (12%) were called active. For the sample, actives were picked, then their nearest neighbours and some compounds at random. Values without a mark were called inactive. Rule as the data show it: active = max response mostly above about 13% (no sharp cut-off); inactive = mostly below about 14%.

A short description of the assay: Cycloheximide Counterscreen for Small Molecule Inhibitors of Shiga Toxin. Also: read at 38.3 µM for the half of the compounds with a filed dose; 0% is about no effect. As to conditions: cell reporter, cycloheximide protein synthesis inhibition counterscreen; hits give high values.
With `CN(C(=O)c1ccccc1)c1nccnc1C#N`, the max response was -1.74%.
Take `COc1ccc(Br)cc1C(=O)NC(=S)Nc1cc(-c2nc3ccccc3[nH]2)ccc1C`: the max response was 24.4%.
As to `COCCCNC(=S)N1CCN(c2nc(-c3cccc(OC)c3)cs2)CC1`, the max response is 9.62%.
Turning to `O=C(Nc1ccc(F)cc1)C(=O)c1cn(CC(=O)N2CCOCC2)c2ccccc12`, the max response is -0.871%.
`N#Cc1ccc(C(=O)Nc2cccc3cccnc23)c(F)c1`: the max response was -0.854%.
Regarding `COc1cccc(NC(=O)N2CCCC2C(=O)NC2CCCCC2)c1` (centres undefined), the max response is -2.55%.
Regarding `CCOc1cc(/C=C2\SC(N3CCCCC3)=NC2=O)ccc1O`, the max response is 36.3% (active).
Turning to `C=CCn1c(=O)c(C(=O)Nc2ncccc2O)c(O)c2ccccc21`, the max response is 0.679%.
Take `COc1cc(/C=N/n2c(C)n[nH]c2=S)ccc1OCc1ccccc1`: the max response was 25.8% (active).
Turning to `Cc1ccccc1-c1nnn(CC(=O)c2ccc(S(=O)(=O)N3CCCC3)cc2)n1`, the max response is 0.345%.
For `COc1cccc(CNS(=O)(=O)c2cc3c(cc2C)n(C)c(=O)c(=O)n3C)c1`, the max response is -2.63%.
Under `CCC(C)(C)NC(=O)CN(C(=O)C(=O)Nc1ccc2c(c1)OCCO2)C(C)(C)CC` stands -5.87%; under `CCc1ccc2c(c1)C(c1ccc([N+](=O)[O-])cc1)=NNC(c1ccccc1)=N2`, 33.3% (active).
Consider `O=C(N/N=C/c1ccc(O)c2ccccc12)c1cccnc1`, for which the max response is 15.4%.
Under `Cc1cc(=O)oc2c(C)c(OCC(=O)NCCc3ccc(S(N)(=O)=O)cc3)ccc12` stands -1.87%.
With `O=C(CCC(=O)N/N=C/c1ccc(Br)o1)N/N=C/c1ccc(Br)o1`, the max response was -1.8%.
Regarding `COc1ccc(NS(=O)(=O)c2ccc3oc(SCC(N)=O)nc3c2)cc1`, the max response is -2.16%.
Take `COc1ccc(C(C)NC(=S)NC2CCCCC2)cc1OC` (centres undefined): the max response was -2.46%.
To `Cc1cc(C)c(S(=O)(=O)Nc2c(C)n(C)n(-c3ccccc3)c2=O)cc1[N+](=O)[O-]` belongs -2.16%; to `COc1ccc(C2=NN(C(=O)CCC(=O)O)C(c3cccs3)C2)cc1OC` (centres undefined), -1.52%.
For the compound `CN1CCN(CC(=O)Nc2cccc([N+](=O)[O-])c2)CC1`, the max response is 1.18%.
`COc1ccccc1CNC(=O)c1ccc(N(C)S(=O)(=O)c2ccc(C)cc2)cc1`: the max response is -0.735%.
Regarding `Cc1cc2c(cc1C)N(Cc1ccccc1)C1=NCCCN12`, the max response is -2.27%.
`COc1cccc(CNCc2ccc3c(c2)OCO3)c1`: the max response is 7.15%.
Regarding `C/C(=N/Nc1nc(-c2ccccc2)c(CC(=O)O)s1)c1ccccc1`, the max response is 35% (active).
Regarding `COc1ccccc1CCCNC(=O)C1CCC(=O)N(CCN2CCOCC2)C1` (centres undefined), the max response is -2.68%.
On to `Fc1ccc(-n2c(Cc3ccccc3)nnc2SCc2nc(-c3ccc(Cl)cc3)no2)cc1`, for which the max response is -3.26%.
For `CN(c1ccccc1)S(=O)(=O)c1cc(C(=O)Nc2nc3ccccc3[nH]2)ccc1Cl`, the max response is 16.5% (active).
To `Cc1ccccc1C(=O)Nc1ccccc1NC(=O)c1ccccc1C` belongs -4.55%.
`COc1cc(C(C(=O)NC2CCCC2)N(C(=O)c2ccco2)c2ccccc2C(C)=O)cc(OC)c1OC` (centres undefined): the max response is 3.6%.
On to `COC(=O)c1cccc(N(C(=O)c2ccco2)C(C(=O)NC2CCCC2)c2ccco2)c1` (centres undefined), for which the max response is -1.82%.
Regarding `O=C(CN1CCN(c2ccc(F)cc2)CC1)Nc1cccc(C(F)(F)F)c1`, the max response was 11.8%.
To `CCO[C@H]1OC(C(=O)N2CCCCCCC2)=C[C@@H](c2ccc(C(F)(F)F)cc2)[C@@H]1CCCO` belongs -3.3%; to `CCCC(=O)N1CCN(c2nnc(-c3ccc(C)cc3)c3ccccc23)CC1`, -7.1%; to `CC(=O)NC(Cc1ccc(F)c(F)c1)C(=O)NC1CCN(c2nnnn2-c2ccccc2)CC1` (centres undefined), -1.76%.
`CCCc1ccc(C(=O)[C@@H]2[C@@H](C(C)=O)N3c4ccc(F)cc4C=C[C@@H]3[C@@]23C(=O)Nc2ccccc23)cc1`: the max response is -1.55%.
Consider `Cc1ccc(C)c(N2CCN(C(=O)CCCCCn3c(=S)[nH]c4ccc(N5CCOCC5)cc4c3=O)CC2)c1`, for which the max response is 9.94%.
Turning to `Oc1ccc2ccccc2c1N=Nc1nccs1`, the max response is 11.4%.
In the case of `COc1ccc(C(=O)CCc2ccccc2O)c(OC)c1`, the max response was 32.7% (active).
In the case of `O=S(=O)([N-]c1nc2ccccc2nc1-[n+]1ccc(Cc2ccccc2)cc1)c1ccc(Br)s1`, the max response is 10.5% (active).
To `COc1cccc(CCNC(=O)c2cccc(NC(=O)C3=C(C)OCCS3)c2)c1` belongs 12%.
For the compound `CN(CC(=O)Nc1c(Cl)cccc1Cl)C(=O)c1ccncc1`, the max response was -0.763%.
On to `COc1ccc(S(=O)(=O)c2c[nH]c(=S)[nH]c2=O)cc1Cl`, for which the max response is -3.71%.
As for `COc1ccc(NS(=O)(=O)c2cc(NC(=O)C3CCCCC3)ccc2N2CCOCC2)cc1`, the max response was -4.24%.
Regarding `Cc1ccc(C)c(S(=O)(=O)Nc2cc(C)on2)c1`, the max response is -1.71%.
Take `c1ccc2c(-c3nn4nnnc4c4ccccc34)cccc2c1`: the max response is 8.28%.
To `COc1cc(CN2CC(C)CC(C)C2)cc([N+](=O)[O-])c1O` (centres undefined) belongs -0.873%; to `O=C(c1ccc(OC2CCN(C/C=C/c3ccc(F)cc3)CC2)cc1)N1CCCCC1`, -0.769%; to `COCC1CCN(C(=O)C2CCC(=O)N(CC3CCCCC3)C2)CC1` (centres undefined), -2.01%.
As to `CCCCCC(=O)Nc1ccc(C(=O)N/N=C/c2ccc([N+](=O)[O-])cc2)cc1`, the max response was -2.53%.
As to `COc1ccc(/C=N/NC(=O)CNC(=O)c2ccc(S(=O)(=O)N3CCCC3)cc2)c(OC)c1`, the max response is -1.52%.
Under `O=C(NCCc1ccco1)c1nn(Cc2ccccc2)c(=O)c2ccccc12` stands 11.7% (active).
As to `O=c1oc2ccccc2cc1-c1csc(Nc2ccc(O)cc2)n1`, the max response is 46% (active).
For `Cc1ccccc1NC(=O)CSc1ccc2nnc(-c3ccccn3)n2n1`, the max response is -1.54%.
As to `CC1CCCC(NC(=O)c2cccc(N3CCCC3=O)c2)C1C` (centres undefined), the max response was 44.4% (active).
In the case of `CN1C(=O)/C(=C\c2cc(Br)cs2)c2ccccc21`, the max response is 46.4% (active).
For the compound `O=C(NN1C(=O)C2C(C1=O)C1C=CC2C12CC2)c1ccccc1Cl` (centres undefined), the max response is 0.62%.
Consider `COc1ccccc1Nc1nc(N)nc(CSC(=S)N2CCOCC2)n1`, for which the max response was 23.7% (active).
On to `CC(=O)c1c(Nc2ccccc2)sc(C(=O)c2ccccc2)c1C`, for which the max response is 0.579%.
Regarding `Cc1ccc(NNC(=O)C2CCC2)cc1C`, the max response was -2.16%.
To `COc1ccc(C(=O)COC(=O)CNC(=O)c2cccs2)cc1Br` belongs -4.46%; to `COc1ccnc2c1c(=O)n(Cc1cccc(F)c1)c(=O)n2C`, 6.46%; to `S=c1[nH]nc(CSCc2ccc(Cl)cc2Cl)n1-c1ccccc1`, -1.69%.
Turning to `CCOC(=O)CNC(=O)CSc1ncccc1-c1nc2ccccc2[nH]1`, the max response is 6.47%.
Regarding `COCc1cc(C)nc2sc(C(=O)NC3CCCCC3)c(N)c12`, the max response is 11.4%.
`COc1cccc(CNC(=O)Cn2c(=O)oc3cc(S(=O)(=O)N4CCCCC4)ccc32)c1`: the max response is 9.69%.
With `Cc1nc2nc(CSc3nc4ccccc4s3)cc(=O)n2[nH]1`, the max response was -7.38%.
`N#CCc1ccc(NC(=O)c2ccccc2C(=O)Nc2ccc(CC#N)cc2)cc1`: the max response is 21.8% (active).
For the compound `N=c1oc2ccccc2cc1C(=O)N/N=C/c1ccccc1`, the max response was 46.7% (active).
For `Cc1ccc(S(=O)(=O)N(NC2=NS(=O)(=O)c3ccccc32)C(=O)c2ccccc2)cc1`, the max response is -4.47%.
For the compound `Cc1ccc(Cl)cc1NC(=O)c1ccccn1`, the max response was 19.9% (active).
As to `Cc1cc2occ(CC(=O)NNC(=O)c3ccccc3F)c2cc1C`, the max response is -1.94%.
For `CCC/C=C(\CCC)C(NC(=O)Cc1ccccc1)c1ccc(C(=O)OC)cc1` (centres undefined), the max response is -2.68%.
As for `COc1cccc(OCc2nnc3n2N=C(c2ccccc2)C(CC(=O)O)S3)c1` (centres undefined), the max response is 9.69%.
As to `COc1ccccc1C(=O)Nc1ccnn1C1CCN(C(=O)C(C)(C)C)CC1`, the max response was 2.22%.
In the case of `COC(=O)c1ccc([C@@H](O)[C@H](C)C(=O)CC(=O)OC(C)(C)C)cc1`, the max response is 16.5% and 4.37%.
On to `O=C(CCCCCn1c(=S)[nH]c2ccsc2c1=O)NC1CCCCC1`, for which the max response is -3.34%.
Under `CC(=O)N1CCCc2cc(S(=O)(=O)N3CCCC(C(=O)N4CCN(c5cccc(Cl)c5)CC4)C3)ccc21` (centres undefined) stands 8.4%; under `COc1ccc(NC(=O)c2ccccc2[N+](=O)[O-])cc1OC`, 3.51%; under `COCCn1c(=O)[nH]c(=O)c2cc(C(=O)c3cc(OC)ccc3O)cnc21`, -3.24%.
For `COc1ccc(-c2[nH]ncc2CN(C)Cc2cc(C)[nH]n2)c(F)c1`, the max response is 7.91%.
For the compound `COCCn1c(N)c(NCc2ccccc2)c(=O)[nH]c1=O`, the max response was -1.16%.
As for `CCCc1nnc(NC(=O)CCC(=O)NC2CC2)s1`, the max response was -2.75%.
Consider `O=C(CCl)Nc1cccc(CP(=O)(c2ccccc2)c2ccccc2)c1`, for which the max response is -1.7%.
Under `Cc1ccc(NC(=O)OCCNC(=O)c2ccncc2)cc1` stands 19.8% (active).
As for `O=C(CN1CCCC1)Nc1sc2c(c1C(=O)Nc1ccccc1)CCCC2`, the max response was 0.772%.
With `COc1ccc(N2CCN(C(=O)Cn3cnc4sc(C)c(S(=O)(=O)N5CCOCC5)c4c3=O)CC2)cc1`, the max response is -2.13%.
Consider `NC(N)=Nc1nc(-c2ccccc2)c2cc(Cl)ccc2n1`, for which the max response was -10.2%.
With `Fc1ccc(-c2ccc(NCCN3CCOCC3)nn2)cc1`, the max response was 34.4% (active).
For the compound `Cc1ccc(-n2c(C)cc(C(=O)CN3C(=O)C(=O)N(C4CCCC4)C3=O)c2C)cc1`, the max response was -1.52%.
`O=C(Nc1nnc(C2CC2)s1)c1ccccn1`: the max response was 34.9% (active).
Regarding `O=C(NC(=S)N1CCCCC1c1cccnc1)c1ccccc1` (centres undefined), the max response is 11.6%.
For `Cc1ccc(OCc2nnc(SC3CCc4ccccc4C3=O)n2C)cc1` (centres undefined), the max response is 4.12%.
For `COc1ccc(CNc2c(CO)cnc3c2cnn3C)cc1`, the max response is 8.91%.
